Experimental data published in publication PMC11062922 (Nature Chemical Biology, 2023).
Like-named read-outs stand apart in the source and are kept apart here.

How the values were obtained:
Parameters in all cases: species or system human, MV4-11 + K-562 + COLO205 + SK-N-BE2 + OVCAR-8
CDK7 = details: read-out: apparent Kd; compound concentrations:100 nM and 1000 nM (sheet 'Samples'); n = 1
ERCC2 = details: read-out: apparent Kd; compound concentrations:100 nM and 1000 nM (sheet 'Samples'); n = 1
FER = details: read-out: apparent Kd, n = 1
PLK4 = details: read-out: apparent Kd, n = 1
PRKAA1 = details: read-out: apparent Kd, n = 1
PRKCQ = details: read-out: apparent Kd, n = 1
PTK2B = details: read-out: apparent Kd, n = 1
PTK2 = details: read-out: apparent Kd, n = 1
RPS6KA6 = details: read-out: apparent Kd, n = 1
TNK2 = details: read-out: apparent Kd; compound concentrations:100 nM and 1000 nM (sheet 'Samples'); n = 1
CDKL5 = details: read-out: apparent Kd, compound concentrations: 100 nM and 1000 nM (sheet 'Samples'), n = 1
FLT3 = details: read-out: apparent Kd, compound concentrations: 100 nM and 1000 nM (sheet 'Samples'), n = 1
LATS1 = details: read-out: apparent Kd, n = 1
MARK4 = details: read-out: apparent Kd, n = 1
MYLK3 = details: read-out: apparent Kd, n = 1
PRKCD = details: read-out: apparent Kd, n = 1
DYRK1A = details: read-out: apparent Kd, compound concentrations: 100 nM and 1000 nM (sheet 'Samples'), n = 1
PRKD2 = details: read-out: apparent Kd, n = 1
PRKD3 = details: read-out: apparent Kd, n = 1
STK10 = details: read-out: apparent Kd, n = 1
[1] = compound concentrations:100 nM and 1000 nM (sheet 'Samples')

## CC(=O)N[C@@H](Cc1ccc(OP(=O)(O)O)cc1)C(=O)N[C@H]1CCC(=O)N2CCC[C@@H](C(=O)NCc3ccc(Cl)cc3)N2C1=O [RO0325308-000]
CDK7
  potency estimated from few doses: 49.9 nM
ERCC2
  potency estimated from few doses: 39.4 nM
FER; [1]
  potency estimated from few doses: 59.5 nM
PLK4; [1]
  potency estimated from few doses: 637 nM
PRKAA1; [1]
  potency estimated from few doses: 801 nM
PRKCQ; [1]
  potency estimated from few doses: 785 nM
PTK2B; [1]
  potency estimated from few doses: 367 nM
PTK2; [1]
  potency estimated from few doses: 652 nM
RPS6KA6; [1]
  potency estimated from few doses: 620 nM
TNK2
  potency estimated from few doses: 51.7 nM

## CNCC#Cc1c(F)ccc2c1/C(=C/c1[nH]ccc1OC)C(=O)N2.Cl [RO0281601-001]
CDKL5; CATDS: 0.30453752260001898
  potency estimated from few doses: 9.43 nM
FLT3; CATDS: 6.9218069305552701E-2
  potency estimated from few doses: 105 nM
LATS1; compound concentrations: 100 nM and 1000 nM (sheet 'Samples'), CATDS: 3.7561417632614502E-2
  potency estimated from few doses: 394 nM
MARK4; compound concentrations: 100 nM and 1000 nM (sheet 'Samples'), CATDS: 2.40121909495257E-2
  potency estimated from few doses: 1380 nM
MYLK3; compound concentrations: 100 nM and 1000 nM (sheet 'Samples'), CATDS: 6.4458343159200099E-2
  potency estimated from few doses: 121 nM

## CCn1c(-c2nonc2N)nc2c(C#CC(C)(C)O)nc(O[C@@H](CN)c3ccccc3)cc21.O=C(O)C(F)(F)F [GSK1007102B]
LATS1; [1]
  potency estimated from few doses: 23.2 nM
MARK4; [1]
  potency estimated from few doses: 768 nM
PRKAA1; [1]
  potency estimated from few doses: 917 nM
PRKCD; [1]
  potency estimated from few doses: 173 nM
PRKCQ; [1]
  potency estimated from few doses: 71.9 nM

## O=C1N=C(NCCCc2ccccc2)S/C1=C\c1ccc2ncccc2c1 [RO4493941-000]
DYRK1A; CATDS: 6.8092992761352805E-2
  potency estimated from few doses: 1090 nM
FLT3; CATDS: 7.0899563785954994E-2
  potency estimated from few doses: 945 nM

## c1ccc(-c2n[nH]cc2Nc2ccnc3ccccc23)nc1 [GW694077X]
DYRK1A; CATDS: 7.5630271191524906E-2
  potency estimated from few doses: 80.3 nM
PRKD2; compound concentrations: 100 nM and 1000 nM (sheet 'Samples'), CATDS: 7.8874466930765497E-2
  potency estimated from few doses: 74 nM
PRKD3; compound concentrations: 100 nM and 1000 nM (sheet 'Samples'), CATDS: 6.6484920518239093E-2
  potency estimated from few doses: 104 nM

## O=C(O)C(F)(F)F.O=C(O)C(F)(F)F.O=c1[nH]ccc2nc(N[C@@H]3CCCNC3)nc(Nc3ccc(S(=O)(=O)N4CCOCC4)cc3)c12.O=c1[nH]ccc2nc(N[C@@H]3CCCNC3)nc(Nc3ccc(S(=O)(=O)N4CCOCC4)cc3)c12 [GSK2177277A]
FER; compound concentrations: 100 nM and 1000 nM (sheet 'Samples'), CATDS: 8.2739447120601401E-3
  potency estimated from few doses: 507 nM
FLT3; CATDS: 9.0751024069003396E-3
  potency estimated from few doses: 370 nM
LATS1; compound concentrations: 100 nM and 1000 nM (sheet 'Samples'), CATDS: 1.48300039917603E-2
  potency estimated from few doses: 99 nM
MARK4; compound concentrations: 100 nM and 1000 nM (sheet 'Samples'), CATDS: 1.7623267984443299E-2
  potency estimated from few doses: 68 nM
MYLK3; compound concentrations: 100 nM and 1000 nM (sheet 'Samples'), CATDS: 7.6821350503620796E-3
  potency estimated from few doses: 670 nM
PLK4; compound concentrations: 100 nM and 1000 nM (sheet 'Samples'), CATDS: 9.3439650172966598E-3
  potency estimated from few doses: 337 nM
PRKAA1; compound concentrations: 100 nM and 1000 nM (sheet 'Samples'), CATDS: 9.2771532951669705E-3
  potency estimated from few doses: 345 nM
PRKCD; compound concentrations: 100 nM and 1000 nM (sheet 'Samples'), CATDS: 1.08121865447726E-2
  potency estimated from few doses: 219 nM
PRKCQ; compound concentrations: 100 nM and 1000 nM (sheet 'Samples'), CATDS: 6.3096913927369299E-3
  potency estimated from few doses: 1710 nM
PRKD2; compound concentrations: 100 nM and 1000 nM (sheet 'Samples'), CATDS: 1.40829388038229E-2
  potency estimated from few doses: 112 nM
PRKD3; compound concentrations: 100 nM and 1000 nM (sheet 'Samples'), CATDS: 1.7898299297347601E-2
  potency estimated from few doses: 65.9 nM
PTK2B; compound concentrations: 100 nM and 1000 nM (sheet 'Samples'), CATDS: 2.4807788404782798E-2
  potency estimated from few doses: 35.2 nM
PTK2; compound concentrations: 100 nM and 1000 nM (sheet 'Samples'), CATDS: 7.5985318000446602E-3
  potency estimated from few doses: 700 nM
RPS6KA6; compound concentrations: 100 nM and 1000 nM (sheet 'Samples'), CATDS: 8.3254992837084908E-3
  potency estimated from few doses: 496 nM
STK10; compound concentrations: 100 nM and 1000 nM (sheet 'Samples'), CATDS: 9.0871108796095092E-3
  potency estimated from few doses: 369 nM

## CN(C)CC(O)COc1ccc(Nc2nccc(-c3cnn4nc(N5CCOCC5)ccc34)n2)cc1 (centres unmarked) [GW767488X]
PRKD2; [1]
  potency estimated from few doses: 28.7 nM
PRKD3; [1]
  potency estimated from few doses: 44.8 nM

## CNc1cc(-c2ccc3c(N)n[nH]c3c2)nc(N)n1 [GSK2224810A]
MYLK3; [1]
  potency estimated from few doses: 457 nM
RPS6KA6; [1]
  potency estimated from few doses: 899 nM

## O=C(O)C(F)(F)F.O=c1[nH]ccc2nc(N[C@@H]3CCNC3)nc(Nc3cc(Cl)cc(Cl)c3)c12 [GSK2188764A]
MARK4; [1]
  potency estimated from few doses: 122 nM
MYLK3; [1]
  potency estimated from few doses: 184 nM
PRKAA1; [1]
  potency estimated from few doses: 799 nM
PRKCD; [1]
  potency estimated from few doses: 222 nM
PRKCQ; [1]
  potency estimated from few doses: 2080 nM
PRKD2; [1]
  potency estimated from few doses: 1300 nM
PRKD3; [1]
  potency estimated from few doses: 1470 nM
PTK2B; [1]
  potency estimated from few doses: 46.7 nM
RPS6KA6; [1]
  potency estimated from few doses: 618 nM
STK10; [1]
  potency estimated from few doses: 992 nM

## Cl.Cl.NC[C@H](CC1CCCCC1)NC(=O)c1ccc(-c2ccnc3[nH]ccc23)s1.NC[C@H](CC1CCCCC1)NC(=O)c1ccc(-c2ccnc3[nH]ccc23)s1 [GSK1581428A]
LATS1; [1]
  potency estimated from few doses: 1120 nM
PRKCD; [1]
  potency estimated from few doses: 719 nM

## Cl.Nc1nc(-c2ccc3c(c2)C(=Cc2cc(Br)c(O)c(Br)c2)C(=O)N3)cs1 [GW407323A]
CDKL5; CATDS: 9.5267986760985093E-2
  potency estimated from few doses: 73.7 nM
DYRK1A; CATDS: 7.6450134498411204E-2
  potency estimated from few doses: 110 nM
MARK4; compound concentrations: 100 nM and 1000 nM (sheet 'Samples'), CATDS: 2.9036597376729201E-2
  potency estimated from few doses: 1630 nM
MYLK3; compound concentrations: 100 nM and 1000 nM (sheet 'Samples'), CATDS: 0.25523575381679198
  potency estimated from few doses: 17.2 nM
PRKD2; compound concentrations: 100 nM and 1000 nM (sheet 'Samples'), CATDS: 3.4430997277348899E-2
  potency estimated from few doses: 812 nM
PRKD3; compound concentrations: 100 nM and 1000 nM (sheet 'Samples'), CATDS: 3.1520603000909302E-2
  potency estimated from few doses: 1130 nM
